{
  "source": "PubChem BioAssay",
  "data": [
    {"experiment": "sensitizers of A549 cells to miR-34 induction, primary screen, imaging, A549 dox-inducible miR-34, nuclei and caspase counts (AID 1347080); also: test concentration not given here", "settings": "A549 miR-34 inducible, Hoechst nuclei count, 48 h; measured here: relative caspase fold change +Dox/-Dox", "values": [
      {"smiles": "CC(=O)N(CC(C)C(=O)O)c1c(I)cc(I)c(N)c1I", "note": "(stereo unspecified)", "fold change": 1.42},
      {"smiles": "Cc1cc(C(=O)NNCc2ccccc2)no1", "fold change": 1.27},
      {"smiles": "COc1ccccc1S(=O)(=O)Nc1ccc2c(c1)CN(C)C(=O)N2", "fold change": 0.364},
      {"smiles": "Cc1cc(C#N)cc(C)c1Oc1nc(Nc2ccc(C#N)cc2)nc(N)c1Br", "fold change": 2.01},
      {"smiles": "Nc1ncn(C2OC(CO)C(O)C2O)c(=O)n1", "note": "(stereo unspecified)", "fold change": 0.203},
      {"smiles": "O=C1OC(CN2CCOCC2)CN1N=Cc1ccc([N+](=O)[O-])o1", "note": "(stereo unspecified)", "fold change": 1.96},
      {"smiles": "CCC(=O)OCC(=O)C1(OC(=O)CC)[C@H](C)C[C@H]2[C@H]3[C@H]([C@@H](O)C[C@@]21C)[C@@]1(C)C=CC(=O)C=C1C[C@H]3Cl", "note": "(stereo partly specified)", "fold change": 1.32},
      {"smiles": "Cc1cc(C)c(Nc2ccnc(Nc3ccc(C#N)cc3)n2)c(C)c1", "fold change": 0.624},
      {"smiles": "CC(C)(C)C(=O)OCOC(=O)[C@@H]1N2C(=O)[C@@H](N=CN3CCCCCC3)[C@H]2SC1(C)C", "fold change": 0.721},
      {"smiles": "CNC(=O)c1c(I)c(C(=O)NCC(=O)Nc2c(I)c(C(=O)O)c(I)c(C(=O)NCCO)c2I)c(I)c(N(C)C(C)=O)c1I", "fold change": 0.7},
      {"smiles": "CNc1ncnc2c1ncn2[C@@H]1O[C@H](CO)[C@@H](O)[C@H]1O", "fold change": 1.48},
      {"smiles": "Nc1nc(=S)c2ncn([C@@H]3O[C@H](CO)[C@@H](O)[C@H]3O)c2[nH]1", "fold change": 1.52},
      {"smiles": "COc1ccc(CC(N)C(=O)NC2C(CO)OC(n3cnc4c(N(C)C)ncnc43)C2O)cc1", "note": "(stereo unspecified)", "fold change": 0.403},
      {"smiles": "O=c1ccn(C2OC(CO)C(O)C2O)c(=O)[nH]1", "note": "(stereo unspecified)", "fold change": 0.784},
      {"smiles": "O=C1NCCN1c1ncc([N+](=O)[O-])s1", "fold change": 1.68},
      {"smiles": "CC=C1NC(=O)C2CSSCCC=CC(CC(=O)NC(C(C)C)C(=O)N2)OC(=O)C(C(C)C)NC1=O", "note": "(stereo unspecified)", "fold change": 0.484}
    ]}
  ]
}
